Records with an inconclusive call do not appear. Entries that show only a call come without a potency. Active and inactive are the calls of the source. The call rests on the fitted dose curve; in most records, active means well fitted cell-killing curve with a large enough effect; inconclusive means small, poorly fitted or top-dose-only effect; inactive means flat fitted curve, though single readings scatter.
assay: Cell Viability - LYMP2-009 (AID 968); conditions: LYMP2-009 lymphoblastoid cell viability; series mostly up to 92.2 µM; further: nearly all actives have a fitted effect of over 55% in size
Description: NIH Chemical Genomics Center [NCGC]
NIH Molecular Libraries Screening Centers Network [MLSCN]
National Institutes of Environmental Health Sciences [NIEHS]
National Toxicology Program [NTP]
We have developed a 1536-well cell-based assay for quantitative high throughput screening (qHTS) against a number of cell lines to determine in vitro cytotoxicity of small molecules. This particular assay uses a human lymphoblastoid cell line (LYMP2-009) purchased from Coriell Institute for Medical Research.
NCGC Assay Protocol Summary:
The CellTiter-Glo luminescent cell viability assay (Promega) is a homogeneous method to measure the number of viable cells in culture. The end point readout of this assay is based on quantitation of intracellular ATP, an indicator of metabolic activity, using the luciferase reaction. Luciferase catalyzes the oxidation of beetle Luciferin to oxyluciferin and light in the presence of ATP. The luminescent signal is proportional to amount of ATP present.
Using the CellTiter-Glo luminescent cell viability assay, the amount of cellular ATP was measured in the lymphoblastoid cell line with complete culture medium following compound treatment for 24 hours. The assay was performed in opaque white Kalypsys 1536-well plates. In the screen, tetraoctylammonium bromide was used as positive control. Library compounds were measured for their ability to cause acute toxicity in the cell line, as reflected by a decrease in intracellular ATP levels, in a concentration-dependent manner. […] AC50 values were determined from concentration-response data modeled with the standard Hill equation.
qHTS protocol for CellTiter Glo lymphoblastoid cellular assay
[Step] [Parameter] [Value] [Description]
1. Reagent; 5 uL; 2500 lymphoblastoid cells/well
2. Time; 5 hr; 37 C incubation
4. Controls; 23 nL; Tetraoctylammonium bromide 6.4pM to 92 uM
5. Time; 24 hr; 37 C incubation
6. Reagent; 5 uL; CellTiter Glo reagent
7. Time; 30 min; Room Temperature
8. Detection; Luminescence; Viewlux plate reader
Keywords: cell viability, cytotoxicity, lymphoblastoid cell line, luminescence, NTPHTS, NTPHTS_NCGC, NIEHS, DSSTox, MLSMR, MLSCN, NIH Roadmap, qHTS, NCGC
Potency means the concentration at half of the fitted maximal effect.

**Q.** With CCOCCOC(C)=O as the molecule, how does the Potency read?
**A.** inactive

**Q.** With CCCCCCCCc1ccc(O)cc1 as the molecule, how does the Potency read?
**A.** inactive

**Q.** Which Potency does the source give for CN(C)NC(=O)CCC(=O)O here?
**A.** inactive

**Q.** With CCCCC(CC)COC(=O)c1ccccc1C(=O)OCC(CC)CCCC (stereo unspecified) as the molecule, how does the Potency read?
**A.** inactive

**Q.** Which Potency does the source give for Nc1ccc(Sc2ccc(N)cc2)cc1 here?
**A.** inactive

**Q.** With O=[N+]([O-])c1cc([N+](=O)[O-])c2ccccc2c1 as the molecule, how does the Potency read?
**A.** inactive

**Q.** For Nc1ccc([N+](=O)[O-])cc1, which Potency is on record?
**A.** inactive

**Q.** With Nc1ccc(Cl)cc1N as the molecule, how does the Potency read?
**A.** inactive

**Q.** Which Potency does the source give for O=[N+]([O-])c1c2ccccc2cc2ccccc12 here?
**A.** inactive

**Q.** Which Potency does the source give for CCCCOC(=O)c1ccccc1C(=O)OCc1ccccc1 here?
**A.** inactive

**Q.** For CC(=O)[O][Hg][c]1ccccc1, which Potency is on record?
**A.** 501 nM (active)

**Q.** For COc1ccc(C(c2ccc(OC)cc2)C(Cl)(Cl)Cl)cc1, which Potency is on record?
**A.** inactive

**Q.** With O=C(O)C(Cl)Cl as the molecule, how does the Potency read?
**A.** inactive

**Q.** For C=CC(=O)NCNC(=O)C=C, which Potency is on record?
**A.** inactive

**Q.** For CCOP(=O)(NC(C)C)Oc1ccc(SC)c(C)c1 (stereo unspecified), which Potency is on record?
**A.** inactive

**Q.** For Cc1cc(O)ccc1Cl, which Potency is on record?
**A.** inactive

**Q.** Which Potency does the source give for COC(C)(C)CCCC(C)C/C=C/C(C)=C/C(=O)OC(C)C (stereo unspecified) here?
**A.** inactive

**Q.** With O=S(=O)(c1ccc(Cl)cc1)c1ccc(Cl)cc1 as the molecule, how does the Potency read?
**A.** inactive

**Q.** With Nc1ccc(Cl)cc1 as the molecule, how does the Potency read?
**A.** inactive

**Q.** For O=[N+]([O-])c1c(Cl)c(Cl)cc(Cl)c1Cl, which Potency is on record?
**A.** inactive

**Q.** With CC(C)(O)C(=O)Nc1ccc([N+](=O)[O-])c(C(F)(F)F)c1 as the molecule, how does the Potency read?
**A.** inactive

**Q.** Which Potency does the source give for C1CCC(NC2CCCCC2)CC1 here?
**A.** inactive

**Q.** For OCCCBr, which Potency is on record?
**A.** inactive

**Q.** Which Potency does the source give for c1cc2ccc3cccc4ccc(c1)c2c34 here?
**A.** inactive

**Q.** With CN(C)[C@@H]1C(=O)C(C(N)=O)=C(O)[C@@]2(O)C(=O)C3=C(O)c4c(O)cccc4[C@@](C)(O)[C@H]3[C@H](O)[C@@H]12 as the molecule, how does the Potency read?
**A.** inactive

**Q.** Which Potency does the source give for O=C(O)COc1ccccc1 here?
**A.** inactive

From PubChem BioAssay (NCATS)
